“And” between values parts separate entries of the source, which are not always exact repeats. Equal values may be shown once. Among all 16,000 compounds or so, about 5,800 (36%) were called active. Roughly 23% stayed inconclusive and do not appear here. Calls come from the whole dose curve; as a rule, active = well fitted curve in the direction sought with a large enough effect; inconclusive = small, poorly fitted or top-dose-only effect, or effect the other way; inactive = no such curve, though single readings can be large or run the other way. The list shows a part of the results. Some structures have more than one record in an assay (separate samples or runs), and their calls can disagree.
molecular target: Cytochrome P450 2C19 (Homo sapiens) (UniProt P33261); assay: Cytochrome panel assay with activity outcomes; details: recombinant CYP, pro-luciferin dealkylation, luminescence, p450-cyp2c19; series mostly up to 57.1 µM; activity, negative = inhibition: at the top concentration
% is set by controls: 0 for no effect and ±100 for the full control effect.

Chain of Cytochrome P450 2C19 (Homo sapiens) (P33261 whole entry, looked up): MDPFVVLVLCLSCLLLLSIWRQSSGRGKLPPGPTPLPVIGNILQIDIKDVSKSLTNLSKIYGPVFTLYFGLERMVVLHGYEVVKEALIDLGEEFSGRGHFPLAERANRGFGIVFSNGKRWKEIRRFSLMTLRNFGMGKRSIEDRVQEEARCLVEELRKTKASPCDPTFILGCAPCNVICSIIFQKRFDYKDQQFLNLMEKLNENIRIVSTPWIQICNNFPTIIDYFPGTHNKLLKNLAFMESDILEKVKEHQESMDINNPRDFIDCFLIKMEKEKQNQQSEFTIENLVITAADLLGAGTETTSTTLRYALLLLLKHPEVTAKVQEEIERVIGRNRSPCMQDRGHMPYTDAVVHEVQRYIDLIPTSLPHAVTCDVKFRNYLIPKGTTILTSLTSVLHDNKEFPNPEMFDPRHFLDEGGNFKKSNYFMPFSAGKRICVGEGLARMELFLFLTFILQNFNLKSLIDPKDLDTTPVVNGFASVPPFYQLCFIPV

Row | SMILES | activity, negative = inhibition | AC50
1 | N=C1c2ccccc2CN1NC(=O)c1ccc(Cl)cc1 | 1.92% (inactive) | 
2 | CC(C)COC(=O)OCN1C(=O)CN(CCN2CC(=O)N(COC(=O)OCC(C)C)C(=O)C2)CC1=O | 1.24% (inactive) | 
3 | O=C(Oc1ccccc1)N1CCC2(CCN(Cc3ccccc3)CC2)CC1 |  | inactive
4 | c1ccc(N2CC[C@@]3(CCCNC3)C2)nc1 | 10.5% (inactive) | 
5 | O=C(O)c1ccccc1-c1c2cc(Br)c(=O)cc-2oc2[c]([Hg])c(O)c(Br)cc12 |  | 3.16 µM (active)
6 | CC[C@H](CO)NC(=O)[C@@H]1C=C2c3cccc4c3c(cn4C)C[C@@H]2N(C)C1 | -2.92% (inactive) | 
7 | CC[N+](C)(C)c1cccc(O)c1 | -25.1% [at 25.6 µM] (inactive) | 
8 | CN1[C@@H]2CC[C@H]1CC(NC(=O)c1nn(C)c3ccccc13)C2 (stereo partly drawn) | -7.12% (inactive) | 
9 | Clc1ccc(C2=CCC[C@H]3CC[C@@H]2N3)cn1 | 23.3% (inactive) | 
10 | COc1cccc2c1[C@H](CO)N1[C@H](C#N)[C@@H]3C[C@H](C(=O)O)[C@@H]([C@@H]1C2)N3C | 11.2% [at 11.4 µM] (inactive) | 
11 | C[C@H](Br)C(=O)N[C@H](CO)C(=O)O | 4.64% [at 11.4 µM] (inactive) | 
12 | COc1ccc(NC(=O)N2CCCC3(CCN(C(=O)Oc4ccccc4)CC3)C2)cc1 | -40.4% (inactive) | 
13 | C[C@](N)(CCP(=O)(O)O)C(=O)O | -26.4% (inactive) | 
14 | Cc1c(C(=O)c2ccc3ccccc3c2)c2cccc3c2n1[C@H](CN1CCOCC1)CO3 | 6.16% (inactive) | 
15 | c1cc(CN2CC3(CCNCC3)C2)ccn1 | -40.1% (inactive) | 
16 | Cn1c(=O)c2[nH]cnc2n(C)c1=O.[CH2-][C@H](Cc1cccc2cc(C(=O)O)c(=O)oc12)OC.[Hg].[OH-] | 27.4% [at 11.4 µM] (inactive) | 
17 | CC1=NCCc2c1[nH]c1cc(O)ccc21 | -35.5% [at 25.6 µM] (inactive) | 
18 | C1CCc2nnnn2CC1 | 0.268% (inactive) | 
19 | COc1cc2c3cc1Oc1cc(ccc1O)C[C@@H]1c4c(cc(OC)c(O)c4Oc4cccc(c4)C[C@H]3N(C)CC2)CC[N+]1(C)C | 1.07% [at 25.6 µM] (inactive) | 
20 | c1cc(CN2CCC3(CCNCC3)CC2)ccn1 |  | inactive
21 | CC(C)C[C@H](NP(=O)(O)O[C@@H]1O[C@@H](C)[C@@H](O)[C@@H](O)[C@H]1O)C(=O)N[C@@H](Cc1c[nH]c2ccccc12)C(=O)O | 34.5% (inactive) | 
22 | N=C(N)n1cc(/C=N\N=C(N)N)cn1 | 16.3% [at 11.4 µM] (inactive) | 
23 | CC1=NN(c2ccccc2)C(=O)[C@@H]1N=Nc1ccc([As](=O)(O)O)c(O)c1 | 22.8% [at 11.4 µM] (inactive) | 
24 | C[C@H]1CC[C@@]2(NC1)O[C@@H]1C[C@@H]3[C@@H]4CC=C5C[C@@H](O)CC[C@]5(C)[C@@H]4CC[C@]3(C)[C@H]1[C@@H]2C | 15.9% [at 11.4 µM] (inactive) | 

Row | SMILES | activity, negative = inhibition | AC50
25 | O=C(Nc1ccc(Cl)cc1C(=O)c1ccccc1)c1ccco1 |  | 4.47 µM (active)
26 | COc1ccc(C(=O)c2c(C)n(CCN3CCOCC3)c3cc(I)ccc23)cc1 | 7.54% (inactive) | 
27 | O=P(O)(O)CCP(=O)(O)O | 13.6% [at 11.4 µM] (inactive) | 
28 | COc1cc2c(cc1OC)[C@@]13CCN4C=C5CCO[C@H]6CC(=O)N2[C@@H]1[C@@H]6[C@H]5C[C@H]43 | 32% [at 11.4 µM] (inactive) | 
29 | COc1ccc(OCC(=O)Nc2ccc(Cl)cc2C(=O)c2ccccc2)cc1 |  | 1 µM (active)
30 | N[C@@H](CSC1c2ccccc2-c2ccccc21)C(=O)O | -32.5% [at 11.4 µM] (inactive) | 
31 | CNC[C@H](O)c1ccc(O)cc1 | -3.18% [at 25.6 µM] (inactive) | 
32 | COC(=O)N1CCN(C(=O)Cc2ccc(Cl)c(Cl)c2)[C@H](CN2CCCC2)C1 |  | inactive and 25.1 µM (active)
33 | O=C(c1ccc(-c2nnc(Nc3ccccc3)c3ccccc23)cc1)N1C[C@H]2C[C@H](C1)c1cccc(=O)n1C2 |  | 8.91 µM (active)
34 | C[C@H](CN(C)C)C(C#N)(c1ccccc1)c1ccccc1 | 31.1% [at 11.4 µM] (inactive) | 
35 | CCOC(C(=O)OCCCN(CC)CC)(c1ccccc1)c1ccccc1 | -28.3% (inactive) | 
36 | O=S(=O)(NCCO)c1cc[c]([Sb](=[O])([OH])[OH])cc1 | 14.4% [at 11.4 µM] (inactive) | 
37 | CNC(=O)Oc1ccc2c(c1)[C@@]1(C)CCN(C)[C@@H]1N2C | 33.5% [at 25.6 µM] (inactive) | 
38 | CCSCC[C@H](N)C(=O)O | -18% [at 11.4 µM] (inactive) | 
39 | CN(C)CCCc1c[nH]c2ccccc12 | -13.7% [at 11.4 µM] (inactive) | 
40 | c1cncc([C@@H]2CCCCN2)c1 |  | inactive and 2 µM (active)
41 | c1ccc2c([C@@H]3CCN(CCN4CCOCC4)C3)c[nH]c2c1 | 23.2% [at 11.4 µM] (inactive) | 
42 | C[C@H](N)Cc1c[nH]c2ccc(O)cc12 | -14.3% (inactive) | 
43 | Cc1ccc(NC(=[OH+])c2cc3ccccc3cc2O)c(C)c1.Cc1ccc(NC(=[OH+])c2cc3ccccc3cc2O)c(C)c1.[Ni] |  | 2 µM (active)
44 | CCS(=O)(=O)Nc1cccc(C(=C2CCCCC2)c2cnc[nH]2)c1 |  | 0.00794 µM (active)
45 | COc1ccccc1CN1CCCC2(CCN(C(=O)Oc3ccccc3)CC2)C1 | -8.9% (inactive) | 
46 | CCCCc1ccc(-c2nc(NC(=O)C3C4CCC(O4)C3C(=O)O)sc2C)cc1 (stereo not drawn) |  | 3.98 µM (active)
47 | COc1ccc2c(c1)[C@]13CCCC[C@@H]1[C@H](C2)NCC3 | -20.8% (inactive) | 
48 | C=C(CC1(CNP(=O)(c2ccccc2)c2ccccc2)CC1)c1ccccc1 | -61.1% (inactive) | 

Row | SMILES | activity, negative = inhibition | AC50
49 | O=NN(Cc1ccc(Cl)cc1)[C@@H](C(=O)O)c1ccccc1 |  | 0.398 µM (active)
50 | NC(=NCCc1ccc(I)cc1)SCCCc1cnc[nH]1 | -36.4% (inactive) | 
51 | Oc1cccc2cccnc12 | 31.2% [at 11.4 µM] (inactive) | 
52 | CCOC(=O)c1ncn2c1[C@H]1CCCN1C(=O)c1cc(OC)ccc1-2 | 27.7% (inactive) | 
53 | O=C(Oc1ccccc1)N1CCC2(CCN(Cc3ccncc3)CC2)CC1 | -28.1% (inactive) | 
54 | COc1cc(CNC(=O)CCCC/C=C\C(C)C)ccc1O |  | inactive and 6.31 µM (active)
55 | Fc1ccc(CCNCc2ccc(Cl)c(Cl)c2)cc1 |  | 0.316 µM (active)
56 | O=C1CCCN1CC#CCN1CCCC1 |  | inactive and 158 nM (active)
57 | Nc1nc(N)c(N=Nc2ccc([As](=O)(O)O)cc2)c(=O)[nH]1 | 19% [at 11.4 µM] (inactive) | 
58 | O=C(O)CN1CCN(CC(=O)O)CC(=O)[O][Hg][O]C(=O)C1 |  | 0.794 µM (active)
59 | O=C(O)Cc1ccc([N+](=O)[O-])cc1[N+](=O)[O-] | -28.8% [at 11.4 µM] (inactive) | 
60 | C[C@H](c1ccccc1)N1CCN([C@@H](C)c2ccccc2)CC1 | -29.5% [at 11.4 µM] (inactive) | 
61 | O=C(Oc1ccc([N+](=O)[O-])cc1)N1CCC(N2CCCCC2)CC1 | -32.1% (inactive) | 
62 | COc1cc2c3cc1Oc1c(O)c(OC)cc4c1[C@@H](Cc1ccc(cc1)Oc1cc(ccc1O)C[C@H]3N(C)CC2)N(C)CC4 | -11% [at 11.4 µM] (inactive) | 
63 | O=C(OC1CCN(CCCl)CC1)C(c1ccccc1)c1ccccc1 | -33.4% (inactive) | 
64 | c1ccc(CCCCN2CCC(c3ccccc3)CC2)cc1 |  | 15.8 µM (active)
65 | CC(C)CCC1(CCN)C(=O)NC(=O)NC1=O | 5.97% [at 11.4 µM] (inactive) | 
66 | C[C@@H]1O[C@H](C[N+](C)(C)C)CS1 | -5.89% (inactive) | 
67 | NC(=O)c1ccc(C(=O)Nc2ccc([As](=O)(O)O)cc2)cc1 | 10.2% [at 11.4 µM] (inactive) | 
68 | CCCN[C@@H]1CCc2c(OC)cccc2[C@@H]1C |  | inactive
69 | CS(=O)(=O)Nc1ccc(Cc2noc(-c3ccc4[nH]cc(CCN)c4c3)n2)cc1 |  | 15.8 µM (active)
70 | c1ccc(N2CC[C@@]3(CCCNC3)C2)cc1 | -44% (inactive) | 
71 | COc1ccc2c(c1)CCC1C2CC[C@]2(C)[C@H](NCCCCCCN3C(=O)C=CC3=O)CC[C@@H]12 (stereo partly drawn) | 33.9% (inactive) | 
72 | C[C@@H](COc1ccccc1)N(CCCl)Cc1ccccc1 |  | 10 µM (active)

Row | SMILES | activity, negative = inhibition | AC50
73 | Cc1ccc(S(=O)(=O)NCC2CCC(C(=O)N3CCC4(CC3)OCCO4)CC2)cc1 (stereo not drawn) |  | 14.1 µM (active)
74 | CN(C)CCC(=O)[C@@]1(O)CC[C@H]2[C@H]3CC=C4C[C@@H](O)CC[C@]4(C)[C@H]3CC[C@]21C | 13.6% [at 11.4 µM] (inactive) | 
75 | Nc1ccc(CCN2CCN(c3cccc(C(F)(F)F)c3)CC2)cc1 |  | 7.94 µM (active)
76 | Cn1cc(C(=O)C(=O)N[C@H]2CN3CCC2CC3)c2ccccc21 | -31.1% (inactive) | 
77 | COc1ccc(C2NCc3ccc4c(c3-n3cccc32)OCO4)cc1OC (stereo not drawn) |  | 3.16 µM (active)
78 | CC(=O)N1CCC2(CC1)CC(=O)c1cc(OCC(=O)N3CCN(C)CC3)ccc1O2 | 11.3% (inactive) | 
79 | c1ccc(C2CC2)c(OCC2=NCCN2)c1 | -31.6% (inactive) | 
80 | C[C@H]1CN(C2CCC(C#N)(c3ccc(F)cc3)CC2)CC[C@@]1(C(=O)O)c1ccccc1 (stereo partly drawn) | -32.5% [at 25.6 µM] (inactive) | 
81 | CS(=N)(=O)CC[C@@H](N)C(=O)O (stereo partly drawn) |  | inactive
82 | O=C(O)CN1C(=O)CN=C(c2ccccn2)c2cc(Cl)ccc21 | 33.4% [at 11.4 µM] (inactive) | 
83 | c1ccc(CCN2CCOCC2)nc1 | 1.5% [at 11.4 µM] (inactive) | 
84 | Nc1nc(N)c(N=Nc2ccc([As](=O)(O)O)c(O)c2)c(N)n1 | 31% [at 11.4 µM] (inactive) | 
85 | Cc1sc2ccccc2c1CC1=NCCN1 | -17.4% (inactive) | 
86 | O=C1C=C2C=C[C@H]3C[C@@]2(O1)[C@H]1CCCCN31 | -17.9% [at 25.6 µM] (inactive) | 
87 | Nc1ccccc1O.O.O=C(O)[C@H]1[O][Sb][O][C@H]1C(=O)O | 16.1% [at 11.4 µM] (inactive) | 
88 | Fc1ccccc1CCNCc1cccc(Cl)c1Cl |  | 0.631 µM (active)
89 | O=C(O)[C@H]1C[C@@H]1[C@H](NP(=O)(c1ccccc1)c1ccccc1)c1ccccc1 | -17.6% (inactive) | 
90 | NCCc1ccc(S(=O)(=O)O)cc1[N+](=O)[O-] | -6.86% [at 11.4 µM] (inactive) | 
91 | NNC(N)=O | 27.4% (inactive) | 
92 | N[C@H](Cn1ccc(=O)[nH]c1=O)C(=O)O | 23.1% (inactive) | 
93 | NC(=O)CN1C[C@@H](O)CC1=O | -13.8% (inactive) | 

Reference: PubChem BioAssay AID1851 (National Center for Advancing Translational Sciences (NCATS), 2009)
